{"source": "PubChem BioAssay AID624304", "about": "(Sanford-Burnham Center for Chemical Genomics, 2012)", "note": "Screen size: about 360,000 compounds; about 1,800 (0.5%) were called active.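 Rule for the calls: active = interference check ratio from 0.5 to 1.5 plus GFP to RFP signal ratio inhibition reaching or exceeding a fixed threshold (cut at about 30% in these data, passing the limit was not always enough); inactive = the rest.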 This excerpt belongs to a sample that is enriched for actives.", "data": [{"assay": "gst-4 reporter inhibition in live C. elegans – whole organism, uHTS, GFP/RFP fluorescence ratio, strain VP596, SKN-1 inhibitor project, primary screen (AID 624304)", "details": "C. elegans VP596 Pgst-4::GFP/RFP ratio, acrylamide-induced, 24 h; at 21.8 µM; hits give high values", "values": [{"smiles": "COc1ccc(-c2c(C(C)=O)c(C)nc3sc4c(=O)n(-c5ccc(C)cc5)nnc4c23)cc1", "inhibition": "12.1% (inactive)"}, {"smiles": "CC/C(=N/Nc1ccccc1)c1cnnc(SC)n1", "inhibition": "10.2% (inactive)"}, {"smiles": "Brc1ccc2nc(N3CCCC3)sc2c1", "inhibition": "52% (active)"}, {"smiles": "O=C(NC(c1ccc(-c2ccccc2)cc1)c1cnccn1)C1CCN(CCOc2ccc(Cl)cc2Cl)CC1", "note": "(stereo not given)", "inhibition": "39.3% (active)"}, {"smiles": "CCCOc1ccc(-c2c(C(=O)N/N=C/c3ccco3)nnn2-c2nonc2N)cc1", "inhibition": "3.6% (inactive)"}, {"smiles": "COC(=O)c1ccc(COC(=O)c2c(C)nn(Cc3ccccc3Cl)c2Cl)o1", "inhibition": "-0.292% (inactive)"}, {"smiles": "Oc1cccc2cc(-c3ccncc3)cnc12", "inhibition": "-1.84% (inactive)"}, {"smiles": "O=Cc1c(Cl)cccc1Cl", "inhibition": "2.42% (inactive)"}, {"smiles": "N/C(Cc1ccc([N+](=O)[O-])cc1)=N\\OC(=O)COc1ccc2ccccc2c1", "inhibition": "-1.15% (inactive)"}, {"smiles": "CN(Cc1nc2ccccc2c(=O)[nH]1)Cc1cc(=O)oc2ccc3ccccc3c12", "inhibition": "14.1% (inactive)"}, {"smiles": "O=C(CC(O)(C(F)(F)F)C(F)(F)F)Nc1ccc(Cl)c(Cl)c1", "inhibition": "50.1% (active)"}, {"smiles": "Fc1cccc(CSc2nnc3ccc(-c4ccncc4)nn23)c1", "inhibition": "-27.4% (inactive)"}, {"smiles": "Cc1cc(NC(=O)CSc2ncc(C(F)(F)F)cc2Cl)no1", "inhibition": "-6.53% (inactive)"}, {"smiles": "Cc1nc2ncnn2c(C)c1CCC(=O)N1CCN(C(=O)c2ccco2)CC1", "inhibition": "-8.68% (inactive)"}, {"smiles": "COc1cc2c(C(=O)N3CCN(C)CC3)c(CSc3ccccc3)n(C)c2cc1Br", "inhibition": "-4.81% (inactive)"}, {"smiles": "COc1cccc(CNC(=O)COc2cc(O)c3c(c2)OC(C)(C)CC3=O)c1", "inhibition": "8.05% (inactive)"}, {"smiles": "CCOc1cc(CO)ccc1OCC(=O)N1CCCCC1", "inhibition": "7.04% (inactive)"}, {"smiles": "O=C(Nc1ccc(-n2cccn2)cc1)C1CCN(Cc2ccsc2)CC1", "inhibition": "-1.22% (inactive)"}, {"smiles": "CC(C)C[C@@H](COc1ccccc1)N1CCN(CC(C)C)CCC1=O", "inhibition": "12.3% (inactive)"}, {"smiles": "CCS(=O)(=O)c1ccc2oc(SCC(=O)N3c4ccccc4CC3C)nc2c1", "note": "(stereo not given)", "inhibition": "-0.339% (inactive)"}, {"smiles": "CCOC(=O)C1=C(C)Nc2sc(C(=O)c3ccc(Br)cc3)c(N)c2C1c1ccc(C(=O)OC)cc1", "note": "(stereo not given)", "inhibition": "37.2% (active)"}, {"smiles": "NC(=O)C1(Nc2ccc(-c3ccccc3)cc2)CCCC1", "inhibition": "13.2% (inactive)"}, {"smiles": "O=C(NCCc1nnc2ccc(SCC(=O)N3CCOCC3)nn12)c1ccccc1", "inhibition": "9.19% (inactive)"}, {"smiles": "COc1ccccc1C1=CC(=O)C[C@H](c2ccc(F)cc2)C1", "inhibition": "8.41% (inactive)"}, {"smiles": "Fc1cccc(Cl)c1COc1ccc(-c2nnco2)cc1", "inhibition": "23.1% (inactive)"}, {"smiles": "O=C(CCCN1C(=O)/C(=C/c2cccs2)SC1=S)Nc1ccc(O)cc1", "inhibition": "38.3% (active)"}, {"smiles": "O=C(N/N=C\\c1cccc(Br)c1)c1ccccc1-n1cccc1", "inhibition": "49.3% (active)"}, {"smiles": "Cc1oc(-c2cccc(Cl)c2)[n+]([O-])c1C", "inhibition": "20.3% (inactive)"}, {"smiles": "Fc1ccc(COc2cccc(-c3n[nH]c(=S)o3)c2)cc1", "inhibition": "-1.11% (inactive)"}, {"smiles": "CCCCOC(=O)Nc1sc2nc(C)cc(C)c2c1-n1cccc1", "inhibition": "-12.8% (inactive)"}, {"smiles": "Nc1nonc1-c1noc(-c2ccc(Br)o2)n1", "inhibition": "34.9% (inactive)"}, {"smiles": "N#CC1(Nc2ccc(-c3ccc(Cl)cc3)cc2)CCCC1", "inhibition": "69% (active)"}, {"smiles": "N#Cc1c(C(F)(F)F)cc(-c2ccccc2)nc1SCC(=O)N1CCOCC1", "inhibition": "2.8% (inactive)"}, {"smiles": "COc1ccccc1OCC(=O)OCn1c(SC)nnc(C)c1=O", "inhibition": "5.86% (inactive)"}, {"smiles": "O=C(Nc1ccc(-c2nnc(-c3ccccc3)o2)cc1)c1ccc(Br)o1", "inhibition": "34.6% (active)"}, {"smiles": "O=C(Oc1ccc(-c2nc(-c3ccccn3)no2)cc1)c1ccccc1", "inhibition": "26.9% (inactive)"}, {"smiles": "COc1cccc(CNc2nc(NCc3ccccc3OC)nc3ccsc23)c1", "inhibition": "43.2% (active)"}, {"smiles": "CNc1cc(-c2c(OC)cccc2OC)ncn1", "inhibition": "4.47% (inactive)"}, {"smiles": "CCOc1ccc(N2C(=O)/C(=C/c3ccc(C)o3)N(C)C2=S)cc1", "inhibition": "-1.02% (inactive)"}, {"smiles": "Clc1ccc(C[n+]2cc(-c3ccc(Cl)cc3)n3c2CCC3)cc1", "inhibition": "0.364% (inactive)"}, {"smiles": "CCC(C)NC(=O)c1ccccc1NC(=O)c1ccccc1N(C)S(C)(=O)=O", "note": "(stereo not given)", "inhibition": "-2.01% (inactive)"}, {"smiles": "COc1ccccc1N(CCOc1ccccc1)S(=O)(=O)c1ccccc1", "inhibition": "3.24% (inactive)"}, {"smiles": "COc1ccc(CC(NC(C)=O)C(=O)NC2CCN(C(=O)C3CC3)CC2)cc1OC", "note": "(stereo not given)", "inhibition": "7.48% (inactive)"}, {"smiles": "CS(=O)(=O)N(CC(O)Cn1c2ccccc2c2ccccc21)c1cccc2ccccc12", "note": "(stereo not given)", "inhibition": "5.96% (inactive)"}, {"smiles": "CN(Cc1ccccc1F)c1cc2c(c3c1ccn3C)C1CCC2O1", "note": "(stereo not given)", "inhibition": "6.79% (inactive)"}, {"smiles": "CCCNC(=O)C1CC(=O)N(c2ccc(OCc3ccccc3)cc2)C1", "note": "(stereo not given)", "inhibition": "5.65% (inactive)"}, {"smiles": "COc1ccc(C(=O)N(C)CC(O)c2ccccc2)cc1OC1CCN(C(C)=O)CC1", "note": "(stereo not given)", "inhibition": "-1.73% (inactive)"}, {"smiles": "Cc1ccc2cc(CCNC(=O)c3c(-c4ccccc4Cl)noc3C)c(=O)[nH]c2c1", "inhibition": "11.2% (inactive)"}, {"smiles": "COc1cccc(NC(=O)CC(c2ccc(OC(C)C)cc2)c2ccccc2OC)c1", "note": "(stereo not given)", "inhibition": "-0.0853% (inactive)"}, {"smiles": "O=S(=O)(Cc1cc(Cl)nc(-c2cccnc2)n1)c1ccccc1", "inhibition": "-15.6% (inactive)"}, {"smiles": "O=C(NC1CCCC1)c1cc(-c2ccccc2)on1", "inhibition": "37.3% (active)"}, {"smiles": "Cc1ccc(F)cc1NC(=O)CSCc1c(C)noc1C", "inhibition": "-5.42% (inactive)"}, {"smiles": "OCC[C@H]1C[C@H](O)[C@@H](O)[C@]2(CCCCO2)O1", "inhibition": "-7.25% (inactive)"}, {"smiles": "CCOC(=O)c1c(C(C#N)C#N)cc(C)nc1C", "inhibition": "-3.86% (inactive)"}, {"smiles": "C=C(C)c1cccc(C(C)(C)NC(=O)NCCN(CC)CC)c1", "inhibition": "-10.6% (inactive)"}, {"smiles": "O=C(CCc1ccc(S(=O)(=O)NC2CCCCC2)cc1)NCc1ccccc1", "inhibition": "3.92% (inactive)"}, {"smiles": "COc1ccc(CC(NC(C)=O)C(=O)NC2CCN(C(=O)Nc3ccc(C#N)cc3)CC2)cc1OC", "note": "(stereo not given)", "inhibition": "11.3% (inactive)"}, {"smiles": "C=CCn1c(CC(=O)Nc2cccc(OC)c2)nnc1SCC(=O)NC1CCCCC1", "inhibition": "37.9% (active)"}, {"smiles": "O=C(OCC(=O)N1CCOCC1)c1ccc2ccccc2c1", "inhibition": "-11.5% (inactive)"}, {"smiles": "CC1CCCC(C)N1C(=O)CSc1nnnn1C1CCCC1", "note": "(stereo not given)", "inhibition": "-2.05% (inactive)"}, {"smiles": "CCCCC(CC)C(=O)Nc1ccc(Cl)cn1", "note": "(stereo not given)", "inhibition": "-11.4% (inactive)"}, {"smiles": "Cc1c(C(=O)NCCN2CCOCC2)sc2nc(-c3ccc(F)cc3)cn12", "inhibition": "5.89% (inactive)"}, {"smiles": "CCOC(=O)C1=NNC2(c3ccc(Cl)cc3)C(=O)N(c3cc(C)cc(C)c3)C(=O)C12", "note": "(stereo not given)", "inhibition": "14.5% (inactive)"}, {"smiles": "O=C(CSc1c2c(nc3ccc(Cl)cc13)CCCC2)NCc1ccco1", "inhibition": "82.7% (active)"}, {"smiles": "COc1ccc(C(=O)NCc2ccc(C)cc2)cc1S(=O)(=O)N1CCCC1", "inhibition": "0.996% (inactive)"}, {"smiles": "CCO[C@@H]1OC(C(=O)NCc2nc3ccccc3[nH]2)=C[C@H](C2CCCCC2)[C@H]1CCCO", "inhibition": "7.19% (inactive)"}, {"smiles": "NC1=CC(=O)C(=O)c2cccnc21", "inhibition": "18.3% (inactive)"}, {"smiles": "Fc1ccc(COc2ccc(-c3nnco3)cc2)cc1", "inhibition": "77.7% (active)"}, {"smiles": "Cc1ccc(F)cc1NC(=O)Cc1nn(C)c(=O)c2ccccc12", "inhibition": "35.7% (active)"}, {"smiles": "C=CCSc1nnc2c(n1)-c1cccc3cccc-2c13", "inhibition": "53.1% (active)"}, {"smiles": "Cc1nonc1C1CCCN1Cc1nc(-c2ccc(F)cc2F)oc1C", "note": "(stereo not given)", "inhibition": "10% (inactive)"}, {"smiles": "CN1CCN(S(=O)(=O)c2ccc(NC(=O)c3ccco3)cc2)CC1", "inhibition": "13.7% (inactive)"}, {"smiles": "CCOC(=O)c1cccc(NC(=O)CN2C(=O)C3CC=CCC3C2=O)c1", "note": "(stereo not given)", "inhibition": "6.29% (inactive)"}, {"smiles": "CCn1nccc1C(=O)Nc1ccc(Cl)c(Cl)c1", "inhibition": "44.5% (active)"}, {"smiles": "Fc1ccccc1OCCSc1nc2ccccc2o1", "inhibition": "36.2% (active)"}, {"smiles": "CCCNC(=O)C1(C)CCN1C(=O)Cc1ccc(-c2ccccc2)cc1", "note": "(stereo not given)", "inhibition": "-5.8% (inactive)"}, {"smiles": "COCCn1cnnc1SCC(=O)Nc1cccc(S(=O)(=O)N2CCCCC2)c1", "inhibition": "47% (active)"}, {"smiles": "COc1ncnc2c1N=C1CC(C)(C)CC(N)=C1S2", "inhibition": "46.6% (active)"}, {"smiles": "Cc1onc(-c2ccccc2Cl)c1C(=O)N(Cc1ccc(N(C)C)cc1)C(C)C", "inhibition": "-21.5% (inactive)"}, {"smiles": "N#CC1(Nc2ccc3c4c(cccc24)CC3)CCCCC1", "inhibition": "8.67% (inactive)"}, {"smiles": "O=C(NC(c1ccc(Cl)cc1)c1cnccn1)C1CCN(Cc2ccc(Cl)cc2)CC1", "note": "(stereo not given)", "inhibition": "-1.18% (inactive)"}, {"smiles": "CC(C)(C)C(=O)CSc1nc2ccccc2o1", "inhibition": "-6.68% (inactive)"}, {"smiles": "CCCCCCCC(=O)OC(CN1CCCCCC1)CN1CCCC1=O", "note": "(stereo not given)", "inhibition": "0.0276% (inactive)"}, {"smiles": "COc1cccc(NC(=O)CSc2nnc(C3CCCCC3)n2N)c1", "inhibition": "-8.2% (inactive)"}, {"smiles": "O=C(O)c1cccc(S(=O)(=O)N2CC=C(c3ccccc3)CC2)c1", "inhibition": "-4.6% (inactive)"}, {"smiles": "Cc1nc2ccccn2c1C(=O)NN=C1CCN(C)CC1", "inhibition": "8.18% (inactive)"}, {"smiles": "CC1CN/C(=C\\C(=O)c2ccc(Br)cc2)C(=O)N1", "note": "(stereo not given)", "inhibition": "15.8% (inactive)"}, {"smiles": "COc1ccccc1-c1cc(NC(C)=O)c2ncc(-c3ccc(F)cc3)n2c1", "inhibition": "18.1% (inactive)"}, {"smiles": "Cc1c(C2=CCN(S(=O)(=O)c3ccc(Cl)cc3)CC2)c2ccccc2n1C", "inhibition": "40.5% (active)"}, {"smiles": "CN(C(=O)c1ccccc1)c1nccnc1C#N", "inhibition": "-2.1% (inactive)"}, {"smiles": "C=C(C)Cn1c(N2CCN(CC)CC2)nc2c1c(=O)[nH]c(=O)n2C", "inhibition": "16.3% (inactive)"}, {"smiles": "O=C(NC1CCCC1)C1CC(=O)N(c2ccc(F)cc2)C1", "note": "(stereo not given)", "inhibition": "0.701% (inactive)"}, {"smiles": "CCCCNC(=O)C1(O)c2ccccc2NC(=O)N1c1ccc(Cl)cc1", "note": "(stereo not given)", "inhibition": "19.1% (inactive)"}, {"smiles": "c1ccc2c(c1)OCCOCCOCCO2", "inhibition": "2.75% (inactive)"}, {"smiles": "O=S(=O)(c1cccs1)N1CCc2ccccc2C1", "inhibition": "-31.6% (inactive)"}]}]}
